PubChem BioAssay AID1347056 (Sanford-Burnham Center for Chemical Genomics, 2019)
About 3,600 (1%) of roughly 360,000 compounds were called active.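 How the source made its calls: active means compounds whose plate-normalised and pattern-corrected inhibition of the luciferase reporter signal at the single screening dose is 50% or more; inactive means the rest.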 What follows is part of a selection rich in actives, with near analogues and random picks from the rest.

Test: TROY pathway blockers in reporter cells – Q293 LMP1-TROYcd cells, NF-kB luciferase, uHTS, primary screen (AID 1347056)
Details: 4 h, at 10 µM, active compounds read high

| SMILES | inhibition |
| --- | --- |
| Cn1c(=O)c2c(nc(Br)n2CCSc2nc3ccccc3o2)n(C)c1=O | -10.2% (inactive) |
| CN(CCC(=O)Nc1cc(S(=O)(=O)N(C)C)ccc1Cl)CC(=O)Nc1ccc(F)cc1 | 1.42% (inactive) |
| COc1cccc(N2CCN(C(=O)C3CCCN(S(=O)(=O)c4cnc[nH]4)C3)CC2)c1 (centres undefined) | -3.43% (inactive) |
| O=C(c1noc2c1CCCC2)N1CCc2ccccc2C1 | -14.7% (inactive) |
| COc1cc(/C=C(/NC(=O)c2ccc(Cl)cc2Cl)C(=O)O)cc(OC)c1OC | 18.8% (inactive) |
| CC(Sc1nncn1C)C(=O)Nc1cc(C(F)(F)F)ccc1N1CCOCC1 (centres undefined) | -8.48% (inactive) |
| C=CCn1c2c(c3ccccc31)CCC2 | -7.49% (inactive) |
| Cn1cnc2c1c(=O)n(Cc1ccccc1C#N)c(=O)n2C | 2.82% (inactive) |
| O=C1Cc2ccccc2Sc2ccc(Cl)cc21 | -41.4% (inactive) |
| CCOCCCNC(=S)N1CCC(NC(=O)C2CCCCC2)CC1 | 10.6% (inactive) |
| O=C1c2ccccc2C(=O)N1CCC#Cc1ccc2cc(C3(O)CCCCC3)oc(=O)c2c1 | 64.8% (active) |
| OCCNCCOc1ccc(Cl)c(Cl)c1 | 10.3% (inactive) |
| CC(=O)Nc1ccc(C(=O)CSc2nc3ccc(C)cc3[nH]2)cc1 | -46.4% (inactive) |
| COCCNc1ncnc2c1ncn2[C@H]1CN(Cc2ccc(OC)cc2)C[C@@H](CO)O1 | -16.1% (inactive) |
| O=C(Nc1ccc(Cl)cc1)c1cc2nc(C3CC3)cc(C(F)(F)F)n2n1 | -25.1% (inactive) |
| Cc1cccc(C(=O)OC(C)CN2CCCC2)c1 (centres undefined) | 17.2% (inactive) |
| COc1cccc(C(=O)OCc2cc(=O)oc3c(C)c(C)ccc23)c1OC | 54.5% (active) |
| COC(=O)C1(S(=O)(=O)C2(C(=O)OC)CCCC2)CCCC1 | 10.4% (inactive) |
| COc1cc(SC)ccc1C(=O)Nc1nc(C)cs1 | 85.8% (active) |
| O=C(/C=C/c1cnc2ccccc2n1)NC1CCCCCC1 | -49.1% (inactive) |
| COC(=O)C1=C(C(=O)OC)[C@@H]2N(C)c3ccccc3[C@@]23C[C@@H](C(=O)OC)N(C(=O)c2ccco2)C3=N1 | 7.75% (inactive) |
| O=C(OCc1ccccc1F)c1ccc2c(c1)OCCO2 | -79.6% (inactive) |
| COc1ccc(N2CCN(C(=O)CNC(=O)c3ccc(C(C)(C)C)cc3)CC2)cc1 | -17.8% (inactive) |
| CC(C)c1nc(CNC(=O)CC2C(=O)NCCN2Cc2cccc(F)c2F)cs1 (centres undefined) | 4.78% (inactive) |
| CCC(=NC1CC(C)(C)NC(C)(C)C1)C1=C(O)CC(C)(C)CC1=O | -0.72% (inactive) |
| COc1ccc(OC)c(Nc2nc3ccccc3n3cnnc23)c1 | -14.2% (inactive) |
| Cc1cc(Cl)c(S(=O)(=O)Nc2ccc3c(c2)OCCO3)cc1OCC(N)=O | 77.5% (active) |

| SMILES | inhibition |
| --- | --- |
| Cc1ccc2nc(SCc3nnc(-c4ccccc4[N+](=O)[O-])o3)c(C#N)cc2c1 | 2.86% (inactive) |
| Nc1nc(SCC(=O)Nc2cc(C(F)(F)F)ccc2Cl)[nH]c(=O)c1NC(=O)c1ccco1 | -8.07% (inactive) |
| CN(Cc1ccc(F)cc1)C(=O)CN1C(=O)c2ccccc2S1(=O)=O | -51.1% (inactive) |
| CN(C)S(=O)(=O)c1ccc(Oc2ccc(S(=O)(=O)N(C)C)cc2)cc1 | -1.31% (inactive) |
| CCOC(=O)CCCNC(=O)CN1C(=O)NC(CCc2ccccc2)C1=O (centres undefined) | -5.07% (inactive) |
| CCCCCc1nnc(NC(=O)c2ccc(=O)n(C)n2)s1 | -18.4% (inactive) |
| CC1=C(C)CC(C(=O)NNC(=O)c2csc3c2CCC(C(C)(C)C)C3)C(C(=O)O)C1 (centres undefined) | -0.5% (inactive) |
| c1ccc(CN2CCC(N=C3NN=C(c4ccc5c(c4)OCCO5)CS3)CC2)cc1 | 77.6% (active) |
| CC(NC(=O)COC(=O)c1ccc2ccccc2n1)c1ccccc1 (centres undefined) | -0.28% (inactive) |
| COC(=O)c1scc(C)c1NC(=O)CSc1ccc(Cl)cc1 | -6.59% (inactive) |
| Cc1noc(C)c1COC(=O)COc1ccc(-c2ccccc2)cc1 | 4.68% (inactive) |
| Cc1ccc(C2=NN(C(=O)CSc3nc(N)cc(N)n3)C(c3ccco3)C2)cc1 (centres undefined) | -20.4% (inactive) |
| CCCCNC(=O)C[C@@H]1C[C@@]2(C(=O)OCC)CCC=C2N(Cc2ccco2)C1=O | 1.34% (inactive) |
| CSc1ccccc1C(=O)Nc1cccc(C(C)=O)c1 | 8.76% (inactive) |
| COc1cccc2cc(C(=O)N3CCN(C(=O)c4ccccc4)CC3)c(=O)oc12 | -10% (inactive) |
| O=C(Nc1ccc2ccccc2c1)Nc1ccc2snnc2c1 | 69.7% (active) |
| c1ccc2c(C[n+]3csc4ccccc43)cccc2c1 | 13.4% (inactive) |
| Cc1ccccc1NS(=O)(=O)CCCCC(Cl)(Cl)Cl | 5.02% (inactive) |
| COc1ccc(-n2ncc3c(SCC(=O)NNC(C)=O)ncnc32)cc1 | -14.8% (inactive) |
| Cc1cc(C(=O)COc2ccccc2Cl)c(C)n1C1CC1 | -42.6% (inactive) |
| O=C(Nc1cccnc1)c1noc2c1CCCCC2 | 64.2% (active) |
| O=C(c1cc(COc2c(F)cccc2F)on1)N1CCSCC1 | -17% (inactive) |
| CC(=O)Nc1c2c(nn1-c1cccc(C)c1)CSC2 | -5.25% (inactive) |
| CC(=O)c1cc(CN2CCC(n3nccc3NC(=O)c3ccccc3Cl)CC2)cs1 | -6.73% (inactive) |
| CCOC(=O)CN(C)S(=O)(=O)c1ccc(-c2cc(C(=O)OC)sc2C(F)(F)F)cc1 | 87.2% (active) |
| O=C(/C=C/NCc1ccc(F)cc1)c1ccccc1 | -45.6% (inactive) |
| CCSc1nsc(NC(=O)Nc2cccc(C(C)=O)c2)n1 | 67.1% (active) |
